In experiment [1] the target is POU1 (OCT1 POU domain) (human, UniProt P14859 260-458). The experiment is described as follows: EMSA-SELEX-seq; no BOB1; 20 mM Tris-HCl pH 7.6, 140 mM NaCl, 10% glycerol, 0.5 mM EDTA, 0.05% Triton X-100, 0.1 mg/mL BSA, 0.1 mg/mL poly(dI-dC), 5 mM DTT, room temperature, 20 min; high values mean tight binding. The conditions noted are these: protein: recombinant; dsDNA, one strand shown. In short, it runs like this: (§1)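 With or without 28 ng coactivator protein, 30 ng of tagged POU-domain protein was combined with 300 ng of a PCR-amplified double-stranded random 35-nt library in 20 μL Tris–HCl pH 7.6 binding buffer for 20 min at RT. The protein came from E. coli BL21 and had been purified under denaturing conditions and renatured. Four rounds of cutting complex bands from native 6% PAGE, elution and PCR amplification preceded Illumina sequencing. The binding preference figure is the percentage of sequenced 8-mers matching a motif pattern.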
Chain of POU1 (OCT1 POU domain) (P14859 260-458): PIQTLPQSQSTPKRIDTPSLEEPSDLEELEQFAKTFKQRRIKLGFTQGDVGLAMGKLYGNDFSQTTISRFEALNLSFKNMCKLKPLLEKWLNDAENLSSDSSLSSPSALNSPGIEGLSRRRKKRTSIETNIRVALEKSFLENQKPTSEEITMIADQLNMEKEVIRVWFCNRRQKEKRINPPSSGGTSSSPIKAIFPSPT
A general note: Mobility shift assays separate free from complexed probe on a gel.

In experiment [2] the target is T1, POU2 (OCT2 POU domain) (human, UniProt P09086 175-386).
T1 sequence: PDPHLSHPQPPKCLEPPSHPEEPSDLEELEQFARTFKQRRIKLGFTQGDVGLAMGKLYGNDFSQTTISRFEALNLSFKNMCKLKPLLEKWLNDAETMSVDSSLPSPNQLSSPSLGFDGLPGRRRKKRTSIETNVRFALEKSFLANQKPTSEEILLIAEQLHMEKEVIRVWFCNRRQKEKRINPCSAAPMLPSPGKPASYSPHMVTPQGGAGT
Described as above. The conditions noted are these: protein: recombinant; dsDNA, one strand shown. In short, it runs like this: as §1

The target in experiment [3] is POU1 (OCT1 POU domain);BOB1 (OBF1, OCA-B) (human;human, UniProt P14859;Q16633 260-458;1-256, |). Kind of experiment: EMSA-SELEX-seq; with BOB1 (ternary complex band); 20 mM Tris-HCl pH 7.6, 140 mM NaCl, 10% glycerol, 0.5 mM EDTA, 0.05% Triton X-100, 0.1 mg/mL BSA, 0.1 mg/mL poly(dI-dC), 5 mM DTT, room temperature, 20 min; high values mean tight binding. The following applies: protein: recombinant;recombinant; copies: 1;1; dsDNA, one strand shown. Summed up: as §1

In experiment [4] the target is T2, POU2 (OCT2 POU domain);BOB1 (OBF1, OCA-B) (human;human, UniProt P09086;Q16633 175-386;1-256, |).
T2 sequence 1: T1 sequence
T2 sequence 2: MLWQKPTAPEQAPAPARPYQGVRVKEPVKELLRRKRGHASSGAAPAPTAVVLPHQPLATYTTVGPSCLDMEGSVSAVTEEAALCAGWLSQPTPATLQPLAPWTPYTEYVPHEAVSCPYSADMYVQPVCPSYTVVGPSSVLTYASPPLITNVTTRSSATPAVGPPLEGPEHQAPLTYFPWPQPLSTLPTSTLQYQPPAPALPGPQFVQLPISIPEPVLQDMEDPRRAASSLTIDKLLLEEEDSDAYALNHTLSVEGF
Described as above. The following applies: protein: recombinant;recombinant; copies: 1;1; dsDNA, one strand shown. Summed up:
as §1

Experimental findings from publication PMC10812921, “Transcriptional Coactivator BOB1 (OBF1, OCA-B) Modulates the Specificity of DNA Recognition by the POU-Domain Factors OCT1 and OCT2 in a Monomeric Configuration” are described below.

As to AGAGCAAC, the binding signal in experiment [1] was 0.0133 % of ANNNNAAN 8-mers; in experiment [2], 0.0115 % of ANNNNAAN 8-mers; in experiment [3] it was 0.0137 % of ANNNNAAN 8-mers; in experiment [4], 0.0206 % of ANNNNAAN 8-mers.

Consider ACCGGAAA, for which the binding signal is 0.0271 % of ANNNNAAN 8-mers in experiment [1], 0.0236 % of ANNNNAAN 8-mers in experiment [2], 0.0265 % of ANNNNAAN 8-mers in experiment [3] and 0.0281 % of ANNNNAAN 8-mers in experiment [4].

Consider ATCGGAAA, for which the binding signal in experiment [1] is 0.04 % of ANNNNAAN 8-mers; in experiment [2], 0.0409 % of ANNNNAAN 8-mers; in experiment [3], 0.0429 % of ANNNNAAN 8-mers; in experiment [4], 0.0528 % of ANNNNAAN 8-mers.

Consider AGTACAAG, for which the binding signal in experiment [1] was 0.029 % of ANNNNAAN 8-mers; in experiment [2], 0.0253 % of ANNNNAAN 8-mers; in experiment [3] it was 0.0359 % of ANNNNAAN 8-mers; in experiment [4], 0.0297 % of ANNNNAAN 8-mers.

On to ATGTAAAA, for which the binding signal is 0.714 % of ANNNNAAN 8-mers in experiment [1], 0.496 % of ANNNNAAN 8-mers in experiment [2], 0.631 % of ANNNNAAN 8-mers in experiment [3] and 0.618 % of ANNNNAAN 8-mers in experiment [4].

Take ATGACAAC: the binding signal is 0.0259 % of ANNNNAAN 8-mers in experiment [1], 0.0207 % of ANNNNAAN 8-mers in experiment [2], 0.0277 % of ANNNNAAN 8-mers in experiment [3] and 0.0355 % of ANNNNAAN 8-mers in experiment [4].

As to ACTGTAAG, the binding signal in experiment [1] was 0.0225 % of ANNNNAAN 8-mers; in experiment [2], 0.027 % of ANNNNAAN 8-mers; in experiment [3], 0.0265 % of ANNNNAAN 8-mers; in experiment [4] it was 0.0264 % of ANNNNAAN 8-mers.

On to AGGGCAAT, for which the binding signal is 0.0442 % of ANNNNAAN 8-mers in experiment [1], 0.0558 % of ANNNNAAN 8-mers in experiment [2], 0.0457 % of ANNNNAAN 8-mers in experiment [3] and 0.0611 % of ANNNNAAN 8-mers in experiment [4].

For ATTAGAAT, the binding signal is 0.5 % of ANNNNAAN 8-mers in experiment [1], 0.61 % of ANNNNAAN 8-mers in experiment [2], 0.133 % of ANNNNAAN 8-mers in experiment [3] and 0.18 % of ANNNNAAN 8-mers in experiment [4].

Take AAGTTAAG: the binding signal in experiment [1] is 0.0568 % of ANNNNAAN 8-mers; in experiment [2] it was 0.0742 % of ANNNNAAN 8-mers; in experiment [3], 0.0539 % of ANNNNAAN 8-mers; in experiment [4], 0.0636 % of ANNNNAAN 8-mers.

For ACATCAAG, the binding signal is 0.024 % of ANNNNAAN 8-mers in experiment [1], 0.0351 % of ANNNNAAN 8-mers in experiment [2], 0.0265 % of ANNNNAAN 8-mers in experiment [3] and 0.033 % of ANNNNAAN 8-mers in experiment [4].

For AGTGGAAT, the binding signal in experiment [1] is 0.0995 % of ANNNNAAN 8-mers; in experiment [2] it was 0.121 % of ANNNNAAN 8-mers; in experiment [3] it was 0.0847 % of ANNNNAAN 8-mers; in experiment [4], 0.104 % of ANNNNAAN 8-mers.

As to AAAGGAAA, the binding signal in experiment [1] was 0.103 % of ANNNNAAN 8-mers; in experiment [2] it was 0.0903 % of ANNNNAAN 8-mers; in experiment [3], 0.144 % of ANNNNAAN 8-mers; in experiment [4] it was 0.0933 % of ANNNNAAN 8-mers.

For ACAAAAAA, the binding signal in experiment [1] was 0.0656 % of ANNNNAAN 8-mers; in experiment [2], 0.0621 % of ANNNNAAN 8-mers; in experiment [3] it was 0.0808 % of ANNNNAAN 8-mers; in experiment [4], 0.0528 % of ANNNNAAN 8-mers.

In the case of AGGCTAAG, the binding signal in experiment [1] was 0.0362 % of ANNNNAAN 8-mers; in experiment [2], 0.0414 % of ANNNNAAN 8-mers; in experiment [3] it was 0.0312 % of ANNNNAAN 8-mers; in experiment [4], 0.0446 % of ANNNNAAN 8-mers.
